According to the supplement of paper PMC11732987, “Enantioselective OTUD7B fragment discovery through chemoproteomics screening and high-throughput optimisation” (Communications Chemistry, 2025):

Key:
Assay in all cases: log2 ratio of Biotin-Ahx-Ub-VS probe labelling (fragment/DMSO); higher = less target engagement (more negative = stronger competition), active = hit call of the paper (q ≤ 0.05, log2 ratio ≤ -1)
Details in all cases: compound concentration: 200 uM; treatment time: 3 h
[1] = molecular target: T1, USP19 (UniProt O94966)
T1 sequence (whole entry): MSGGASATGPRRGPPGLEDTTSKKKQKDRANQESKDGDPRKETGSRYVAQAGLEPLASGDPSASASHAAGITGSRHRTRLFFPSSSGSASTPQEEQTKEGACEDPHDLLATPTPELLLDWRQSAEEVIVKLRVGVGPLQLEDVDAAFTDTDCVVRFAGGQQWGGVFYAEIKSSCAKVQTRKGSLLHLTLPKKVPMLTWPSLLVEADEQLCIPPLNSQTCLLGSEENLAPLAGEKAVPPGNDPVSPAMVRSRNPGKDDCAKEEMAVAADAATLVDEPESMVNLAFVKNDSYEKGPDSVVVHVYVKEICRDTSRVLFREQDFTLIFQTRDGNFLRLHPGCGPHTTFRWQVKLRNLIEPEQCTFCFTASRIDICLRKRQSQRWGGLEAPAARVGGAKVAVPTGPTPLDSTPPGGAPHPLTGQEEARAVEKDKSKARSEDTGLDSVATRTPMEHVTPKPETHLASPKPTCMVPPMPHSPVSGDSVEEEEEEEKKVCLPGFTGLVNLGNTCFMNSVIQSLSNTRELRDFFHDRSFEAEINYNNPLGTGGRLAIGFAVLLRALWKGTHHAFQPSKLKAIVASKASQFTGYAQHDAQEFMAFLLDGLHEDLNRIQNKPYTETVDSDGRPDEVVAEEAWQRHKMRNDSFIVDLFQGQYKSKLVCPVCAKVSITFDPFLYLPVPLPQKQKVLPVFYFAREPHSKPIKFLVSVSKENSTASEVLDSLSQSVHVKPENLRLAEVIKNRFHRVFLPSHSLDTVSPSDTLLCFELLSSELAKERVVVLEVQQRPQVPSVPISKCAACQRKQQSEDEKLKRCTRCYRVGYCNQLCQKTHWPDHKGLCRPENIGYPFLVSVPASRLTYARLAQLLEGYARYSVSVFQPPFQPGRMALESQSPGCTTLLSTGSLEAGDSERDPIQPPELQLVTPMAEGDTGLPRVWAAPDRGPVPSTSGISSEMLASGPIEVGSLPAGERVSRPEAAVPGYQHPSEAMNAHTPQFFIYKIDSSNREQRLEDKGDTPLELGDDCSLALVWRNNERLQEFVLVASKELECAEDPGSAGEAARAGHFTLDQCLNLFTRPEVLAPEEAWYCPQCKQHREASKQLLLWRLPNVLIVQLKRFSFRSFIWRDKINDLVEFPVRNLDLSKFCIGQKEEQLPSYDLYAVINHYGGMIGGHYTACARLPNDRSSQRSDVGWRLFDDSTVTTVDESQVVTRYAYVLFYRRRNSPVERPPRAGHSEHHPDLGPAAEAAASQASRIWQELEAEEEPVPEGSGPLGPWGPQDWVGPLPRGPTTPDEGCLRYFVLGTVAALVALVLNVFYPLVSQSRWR
In short: (§1)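 Average log2 ratios of fragment over vehicle were obtained by unpaired t-test from global-median-normalised Spectronaut label-free quantities. Proteins with ≥2 unique peptides were included. HEK293T lysate (495 µg per sample) was treated in triplicate with fragment at 200 µM or vehicle for 3 h, then with Biotin-Ahx-Ub-VS at 0.5 µM final for 1 h, and labelled DUBs were NeutrAvidin-enriched and run by diaPASEF LC-MS/MS.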

[2] = molecular target: USP24 (UniProt Q9UPU5)
In short: as §1

[3] = molecular target: T2, USP25 (UniProt Q9UHP3)
T2 sequence (whole entry): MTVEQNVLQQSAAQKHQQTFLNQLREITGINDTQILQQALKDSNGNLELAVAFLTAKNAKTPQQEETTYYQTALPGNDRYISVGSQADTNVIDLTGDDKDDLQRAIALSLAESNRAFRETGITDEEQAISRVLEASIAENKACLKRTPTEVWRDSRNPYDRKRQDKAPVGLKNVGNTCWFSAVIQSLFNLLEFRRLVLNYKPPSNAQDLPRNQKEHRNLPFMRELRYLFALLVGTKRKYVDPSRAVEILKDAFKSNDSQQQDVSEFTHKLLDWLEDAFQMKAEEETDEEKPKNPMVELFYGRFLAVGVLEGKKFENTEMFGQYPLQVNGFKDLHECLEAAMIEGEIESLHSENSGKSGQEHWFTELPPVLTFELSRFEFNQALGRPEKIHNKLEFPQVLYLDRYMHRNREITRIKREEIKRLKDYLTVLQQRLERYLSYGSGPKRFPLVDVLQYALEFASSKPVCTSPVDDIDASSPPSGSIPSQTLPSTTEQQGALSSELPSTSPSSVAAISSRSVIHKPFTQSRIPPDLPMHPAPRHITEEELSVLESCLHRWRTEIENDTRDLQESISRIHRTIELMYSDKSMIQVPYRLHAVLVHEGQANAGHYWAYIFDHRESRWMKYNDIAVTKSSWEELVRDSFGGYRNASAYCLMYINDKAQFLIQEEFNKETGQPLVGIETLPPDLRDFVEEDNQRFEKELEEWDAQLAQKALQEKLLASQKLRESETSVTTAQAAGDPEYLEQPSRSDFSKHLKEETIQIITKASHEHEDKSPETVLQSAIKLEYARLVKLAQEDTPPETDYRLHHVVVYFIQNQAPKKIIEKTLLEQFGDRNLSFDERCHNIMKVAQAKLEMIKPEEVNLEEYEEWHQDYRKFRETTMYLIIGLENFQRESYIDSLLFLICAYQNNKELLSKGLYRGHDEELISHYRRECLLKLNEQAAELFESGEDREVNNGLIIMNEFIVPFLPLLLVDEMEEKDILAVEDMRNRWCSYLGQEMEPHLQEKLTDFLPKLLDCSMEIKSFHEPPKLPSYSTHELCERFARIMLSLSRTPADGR
In short: as §1

[4] = molecular target: T3, USP28 (UniProt Q96RU2)
T3 sequence (whole entry): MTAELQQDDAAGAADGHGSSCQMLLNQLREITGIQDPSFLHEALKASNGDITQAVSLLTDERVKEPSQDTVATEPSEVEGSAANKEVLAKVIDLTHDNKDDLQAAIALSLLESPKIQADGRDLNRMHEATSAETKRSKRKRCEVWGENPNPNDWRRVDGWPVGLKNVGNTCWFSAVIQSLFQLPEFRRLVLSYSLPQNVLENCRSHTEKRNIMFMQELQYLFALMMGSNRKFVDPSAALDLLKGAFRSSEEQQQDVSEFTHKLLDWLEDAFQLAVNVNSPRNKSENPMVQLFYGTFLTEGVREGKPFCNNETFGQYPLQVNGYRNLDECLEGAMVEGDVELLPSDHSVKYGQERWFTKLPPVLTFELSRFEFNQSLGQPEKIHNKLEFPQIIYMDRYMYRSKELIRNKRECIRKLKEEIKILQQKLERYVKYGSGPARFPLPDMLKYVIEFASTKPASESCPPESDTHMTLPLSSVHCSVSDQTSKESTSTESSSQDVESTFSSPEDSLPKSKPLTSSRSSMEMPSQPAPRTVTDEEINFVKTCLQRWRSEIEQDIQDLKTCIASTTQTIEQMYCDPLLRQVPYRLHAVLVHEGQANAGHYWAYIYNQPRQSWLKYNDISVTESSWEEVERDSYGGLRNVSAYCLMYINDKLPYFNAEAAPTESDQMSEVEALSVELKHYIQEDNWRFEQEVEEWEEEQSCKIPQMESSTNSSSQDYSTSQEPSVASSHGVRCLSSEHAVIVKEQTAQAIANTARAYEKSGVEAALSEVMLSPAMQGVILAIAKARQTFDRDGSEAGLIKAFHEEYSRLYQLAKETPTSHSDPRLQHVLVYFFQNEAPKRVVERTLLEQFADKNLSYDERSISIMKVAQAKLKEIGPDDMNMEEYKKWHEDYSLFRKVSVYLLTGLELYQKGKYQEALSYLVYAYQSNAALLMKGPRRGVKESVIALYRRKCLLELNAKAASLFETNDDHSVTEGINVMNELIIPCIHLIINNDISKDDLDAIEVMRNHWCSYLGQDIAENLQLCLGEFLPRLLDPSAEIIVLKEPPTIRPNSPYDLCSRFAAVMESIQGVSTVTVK
In short: as §1

Measured: log2 ratio of Biotin-Ahx-Ub-VS probe labelling

USP24, sequence (Q9UPU5 whole entry): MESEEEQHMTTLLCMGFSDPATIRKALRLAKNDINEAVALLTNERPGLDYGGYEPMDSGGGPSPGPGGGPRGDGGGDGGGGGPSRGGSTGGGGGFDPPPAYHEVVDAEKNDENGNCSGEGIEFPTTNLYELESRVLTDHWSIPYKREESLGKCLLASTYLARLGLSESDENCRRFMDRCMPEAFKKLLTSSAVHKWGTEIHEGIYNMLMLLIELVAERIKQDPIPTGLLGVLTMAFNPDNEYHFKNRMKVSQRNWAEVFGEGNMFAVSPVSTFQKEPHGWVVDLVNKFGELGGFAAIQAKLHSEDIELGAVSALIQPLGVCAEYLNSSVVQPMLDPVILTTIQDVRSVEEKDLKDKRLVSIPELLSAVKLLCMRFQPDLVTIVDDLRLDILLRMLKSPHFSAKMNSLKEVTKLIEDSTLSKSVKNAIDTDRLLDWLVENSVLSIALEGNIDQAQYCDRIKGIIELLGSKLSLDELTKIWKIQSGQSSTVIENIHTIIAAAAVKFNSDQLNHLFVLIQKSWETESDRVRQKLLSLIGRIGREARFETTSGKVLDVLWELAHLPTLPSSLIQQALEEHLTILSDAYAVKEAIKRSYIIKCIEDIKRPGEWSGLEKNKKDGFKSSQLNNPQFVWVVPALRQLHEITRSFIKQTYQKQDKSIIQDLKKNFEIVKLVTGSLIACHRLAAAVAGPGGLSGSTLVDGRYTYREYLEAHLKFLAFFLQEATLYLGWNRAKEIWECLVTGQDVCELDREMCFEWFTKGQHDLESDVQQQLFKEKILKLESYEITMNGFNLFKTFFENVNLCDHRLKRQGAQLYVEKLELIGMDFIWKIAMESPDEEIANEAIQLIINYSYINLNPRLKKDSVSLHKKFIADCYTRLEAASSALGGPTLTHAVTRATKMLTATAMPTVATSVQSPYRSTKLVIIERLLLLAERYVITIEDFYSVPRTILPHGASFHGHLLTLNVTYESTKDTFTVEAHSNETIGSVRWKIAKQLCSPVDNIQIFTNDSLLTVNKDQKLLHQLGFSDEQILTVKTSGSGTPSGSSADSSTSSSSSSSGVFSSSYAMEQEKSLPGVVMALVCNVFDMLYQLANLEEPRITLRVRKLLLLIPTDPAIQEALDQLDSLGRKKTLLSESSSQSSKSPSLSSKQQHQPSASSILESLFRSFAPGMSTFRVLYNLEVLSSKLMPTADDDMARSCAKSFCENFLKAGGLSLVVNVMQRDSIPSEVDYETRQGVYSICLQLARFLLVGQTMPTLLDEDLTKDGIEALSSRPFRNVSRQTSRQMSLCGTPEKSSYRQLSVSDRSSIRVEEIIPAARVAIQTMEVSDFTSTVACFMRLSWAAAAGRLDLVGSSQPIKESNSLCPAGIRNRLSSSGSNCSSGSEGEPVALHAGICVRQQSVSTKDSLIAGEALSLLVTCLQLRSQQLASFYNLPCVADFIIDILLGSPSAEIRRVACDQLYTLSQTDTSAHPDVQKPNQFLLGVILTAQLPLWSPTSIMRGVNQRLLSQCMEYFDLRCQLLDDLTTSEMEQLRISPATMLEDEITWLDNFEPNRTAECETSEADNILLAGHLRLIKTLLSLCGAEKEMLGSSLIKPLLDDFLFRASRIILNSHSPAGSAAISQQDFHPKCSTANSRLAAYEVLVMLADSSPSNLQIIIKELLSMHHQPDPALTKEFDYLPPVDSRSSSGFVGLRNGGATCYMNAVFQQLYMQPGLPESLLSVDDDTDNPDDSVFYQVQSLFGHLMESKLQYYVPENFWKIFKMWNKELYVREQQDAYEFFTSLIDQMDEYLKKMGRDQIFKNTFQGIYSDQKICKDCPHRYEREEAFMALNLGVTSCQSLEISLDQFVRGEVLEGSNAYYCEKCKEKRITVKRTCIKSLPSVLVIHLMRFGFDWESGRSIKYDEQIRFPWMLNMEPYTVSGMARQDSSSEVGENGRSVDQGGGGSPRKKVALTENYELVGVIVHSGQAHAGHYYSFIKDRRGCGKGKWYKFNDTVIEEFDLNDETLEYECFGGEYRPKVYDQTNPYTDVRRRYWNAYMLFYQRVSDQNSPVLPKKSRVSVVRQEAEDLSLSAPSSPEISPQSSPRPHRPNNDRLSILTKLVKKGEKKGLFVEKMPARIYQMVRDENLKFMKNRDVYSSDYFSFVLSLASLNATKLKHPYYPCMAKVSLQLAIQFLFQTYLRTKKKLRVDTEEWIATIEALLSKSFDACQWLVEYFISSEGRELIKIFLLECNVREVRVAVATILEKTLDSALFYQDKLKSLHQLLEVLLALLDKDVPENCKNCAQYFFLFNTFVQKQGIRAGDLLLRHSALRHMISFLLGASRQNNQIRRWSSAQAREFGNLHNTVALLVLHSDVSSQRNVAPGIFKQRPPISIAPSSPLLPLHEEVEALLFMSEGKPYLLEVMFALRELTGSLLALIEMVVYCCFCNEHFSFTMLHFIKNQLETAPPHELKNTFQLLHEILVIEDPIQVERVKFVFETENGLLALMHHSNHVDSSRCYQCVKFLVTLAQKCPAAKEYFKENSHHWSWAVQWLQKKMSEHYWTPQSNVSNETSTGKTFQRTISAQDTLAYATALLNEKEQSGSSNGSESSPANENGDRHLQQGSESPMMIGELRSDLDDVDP

O=C(CCl)Nc1ccc(F)cc1F
inactive: [1] -0.101 | [2] -0.312 | [3] -0.265 | [4] -0.838
